# Assay outcomes deposited in PubChem BioAssay by National Center for Advancing Translational Sciences (NCATS).
# An excerpt weighted towards active compounds, which were near 2.9% of everything screened.
# S2 tox – reduces viability in counter-screen for ATXN expression inhibitors. AID 651635. Potency, µM (top dose mostly 56.7 µM), actives largely listed as cytotoxic. 400,000 tested, 0.49% active. S2 cells (HEK-293 line with an ATXN2-luciferase reporter) viability, CellTiter-Fluor protease fluorescence, 24 h; further: nearly all actives have a fitted effect of over 40% in size
# Nrf2 ARE act – Nrf2 pathway activation. AREc32 ARE-luciferase reporter (MCF7-derived line), luminescence, 24 h. Potency, µM (highest dose often 46.1 µM), inactives show top-dose activation, most hits filed as activators. 410,000 tested, 0.31% active; further: % of control where 0% means no effect; nearly all actives have a fitted effect of over 65% in size
#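 Cells of the AREc32 ARE-luciferase line are plated in OPTI-MEM containing 5% FBS and left overnight at 37 deg C. Compounds are pinned in, incubation continues 24 hr, and firefly luciferase signal is then measured.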
# Nrf2 block – inhibitors of Nrf2 signaling; 360,000 tested, 2.1% active; A549 ARE-Fluc reporter, luciferase luminescence, 18-24 h; Potency, µM (highest dose often 46 µM), for the others: top-dose activity change, negative = inhibition, usual class: inhibitors; further: on the % scale 0 is the no-effect control and ±100 the full control effect; nearly all actives have a fitted effect of over 60% in size
#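 Nrf2 activity is the BugLite luminescence, read 15 min after reagent at room temperature, following CellTiter-Fluor cytotoxicity readout (30 min, 37C). Compound titrations were applied for 18-24 h to 5000 A549 ARE_Fluc cells/well in 5% FBS OPTI-MEM.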
# A549 viability – A549 cytotoxicity, counter-screen for Nrf2 inhibitors; A549 ARE-Fluc cells, CellTiter-Fluor viability, 18-24 h; Potency, µM (titrated, usually from 46 µM), inactives show at the highest dose activity change, negative = cytotoxicity, usual class: inhibitors; 390,000 tested, 0.16% active; further: on the % scale 0 is the no-effect control and ±100 the full control effect
#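 A549 ARE-Fluc cells in 5% FBS OPTI-MEM, 5000 cells/well, rested 2 h then exposed to compounds in concentration-response for 18-24 h at 37 °C. Viability by CellTiter-Fluor fluorescence (Ex 405/Em 525) after 30 min; luciferase luminescence (BugLite, 15 min, RT) read afterwards.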
# ATXN2 expr inh – inhibitors of ATXN2 expression | HEK-293 ATXN2-luciferase reporter, luminescence, 24 h | Potency, µM (highest dose often 57 µM), for inactives: at the top dose activity change, negative = inhibition, most hits filed as inhibitors | 360,000 tested, 0.72% active | AID 1745845; further: on the % scale 0 is the no-effect control and ±100 the full control effect; nearly all actives have a fitted effect of over 55% in size
#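 ATXN2-luciferase reporter cells (luciferase flanked by upstream and downstream ATXN2 gene portions) were treated 24 h at 37 °C with compounds at up to 57 uM. SteadyGlo luminescence gave expression; GF-AFC fluorescence gave viability.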
# Numbers without * were called inactive; i = inactive; ? = inconclusive; . = not tested or not shown; [ ] = remark or other dose. The call rests on the fitted dose curve; in most records, active means well fitted curve in the direction sought with a large enough effect; inconclusive means small, poorly fitted or top-dose-only effect, or another doubt; inactive means no such curve, though single readings can be large; an effect the other way counts as inactive or inconclusive. Potency means the concentration at half of the fitted maximal effect.
SMILES,S2 tox,Nrf2 ARE act,Nrf2 block,A549 viability,ATXN2 expr inh
Cc1cc(Nc2ccccc2)n(-c2nc3ccccc3[nH]2)n1,?,10%,16µM*,-8%,?
COc1cc2c(cc1OC)C(COc1ccc3c(C)cc(=O)oc3c1)N(C(=O)c1cccc(OC)c1OC)CC2 (configuration not stated),i,3%,-13%[9.27 µM],-13%,5%
Cc1nc(N2CCN(S(=O)(=O)c3ccc(F)cc3)CC2)c2c(-c3cccs3)csc2n1,i,0%,16µM*,5%,-18%
CCOC(=O)c1c(C)[nH]c(C(=O)OCC(=O)Nc2ccc(Cl)cn2)c1C,i,-1%,-7%,9%,3%
CCN1CCCc2cc(CN(CCN3CCOCC3)C(=O)Nc3ccc(C)c(C)c3)ccc21,i,3%,-30%,?,-23%
O=C(Nc1nc(-c2ccccn2)cs1)c1cc(S(=O)(=O)N2CCOCC2)ccc1F,i,3%,5%,0%,-5%
CC1(C)CC[C@]2(C(=O)n3ccnc3)CC[C@]3(C)[C@H](C(=O)C=C4[C@@]5(C)C=C(C#N)C(=O)C(C)(C)[C@@H]5CC[C@]43C)[C@@H]2C1,3.8µM*,1.1µM*,5.8µM*,6.5µM*,3.4µM*
O=C(NCC1CCCN1S(=O)(=O)c1cccs1)c1cccc(F)c1 (configuration not stated),i,2%,13µM*,-13%,-6%
O=C(C=Cc1cccc(S(=O)(=O)Nc2ccccc2)c1)NO,.,.,.,.,89%[116 µM]
COc1ccc(NCc2cc3cc4c(cc3n(CC(=O)Nc3cc(C)ccc3C)c2=O)OCCO4)cc1,i,-1%,-14%,-14%,-7%
OCCN1CCN(Cc2ccc3c(c2)CN(Cc2cnc(-c4ccccc4)s2)CCO3)CC1,i,.,.,.,.
CCCN(CCC)S(=O)(=O)c1ccc(C(=O)Nc2nnc(CSC)o2)cc1,?,0%,9.2µM*,-18%,?
CCC(=O)N1CCN(c2ccc(Cl)cc2NC(=O)c2ccc([N+](=O)[O-])o2)CC1,i,11µM*,-4%,-5%,?
Cc1ccc2nc(/C(C#N)=C\c3ccc([N+](=O)[O-])o3)[nH]c2c1,.,?,12%,?,5.6µM*
Cc1cc(C(=O)COc2cccnc2[N+](=O)[O-])c(C)n1Cc1cccs1,?,0%,?,-3%,?
CCCCOc1ccc(C(=O)Nc2nnc3n2CCS3)cc1,i,7%,.,-14%,-22%
O=C(Nc1nc(-c2ccccn2)cs1)c1cccc(-n2cnnn2)c1,i,0%,7.3µM*,-7%,.
CC(C)OC(=O)c1c(-c2ccccc2)c(-c2ccccc2)nn(C)c1=O,?,4%,9.2µM*,-4%,-18%
Cc1ccnc(NC(=O)c2ccc(OCC3CCCO3)cc2)c1 (configuration not stated),i,-2%,?,3%,5.6µM*
Cc1cccc2[nH]c3c(N4CCC5(CC4)OCCO5)ncnc3c12,?,3%,?,.,-25%
Cc1ccc(C(C)C)c(OCc2ccc(C(=O)N/N=C/c3ccc(C(=O)O)cc3)cc2)c1,i,-2%,-17%,1%,.
Cn1nc(C(F)(F)F)c(C(=O)Nc2ccc(F)cc2F)c1Sc1cccc(Cl)c1,i,0%,18µM*,?,-10%
CN=c1scc(-c2ccccc2F)n1/N=C/c1ccc[nH]1,?,-3%,?,1%,3.2µM*
COC(=O)c1sc(NC(=O)c2cc(-c3ccccc3)nc3ccccc23)c(C#N)c1C,?,5%,9.2µM*,?,?
O=C(O)C(Cc1ccccc1)N1C(=O)/C(=C/c2ccccc2)SC1=S (configuration not stated),?,3%,-1%,-8%,-6%
Cc1nc2scc(-c3ccccc3)c2c(=O)n1N=C1C=CC(=O)C=C1,.,10µM*,-13%,-10%,8%[11.3 µM]
CCOc1ccccc1CNCc1c(C(=O)O)n(Cc2ccc(F)cc2)c2cc(C)ccc12,?,0%,?,18µM*,-15%
Cc1cnc(-n2ncc(C(=O)NCC(C)(C)N3CCOCC3)c2C)nc1-c1cccs1,i,.,.,.,.
Cc1cccc(C(C)C)c1NC(=O)c1ccc2c(c1)CCCN2S(C)(=O)=O,i,1%,-6%,6%,-16%
